In the assay the test system is VDR:RXRa (NR concentration 270 nM, RXRa partner concentration 90 nM). Nature of the assay: PBM binding z-score (relative to random genomic background probes); higher = stronger binding; sequences stand for … in GC…GCGATTGACAGCGTAGAATGAAGG
On the procedure:
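Protein-binding microarray (Agilent 4x180K custom design, double-stranded 60-nt probes: 5' GC cap, 34-nt variable region, 24-nt constant primer region; full probe sequence given). Purified or IVT nuclear receptor:RXRα heterodimers (3:1 NR:RXRα, mostly 270:90 nM) or homodimers were incubated for 1 h in PBS with 2% milk and no ligand, then detected with Alexa488 antibodies. Fluorescence from o1-orientation probes (~5 replicates averaged) was converted to z-scores against 500 random hg19 background probes. Variable regions are seed direct-repeat (DR0–DR5) sites, all their single-nucleotide variants and half-site ablations.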
CCTACTGGGCCAGGAAAGGTCATTGATTCAGTGA had a PBM binding z-score of 3.53. In turn, CAGACTAGGTCACAGAGGTCAAAGTCCGTGCGTA had a PBM binding z-score of 7.98. Under CAGCCTAGGTCAGGGCCAGCATAGGAGGAACGTT stands 0.0584; under ATCTCTAGGTAACAAGTTCAGTGTAAGAGAGGAC, 2.3. For TAGCCTAGGTCATCCGGGCCAGTATAGTGTCGGC the value was 3.81; for CCTTACGGGTCACTGACAGGTTATGGCATTTGGA, 3.75.

Turning to TCAAGTTGGTCACGGAGGTCACACACGACGGGTA, the PBM binding z-score is 5.67.

As to TGTCAAACTTCAAAGGTAACGTAAGTATCCACAC, the PBM binding z-score is 0.41. In the case of CCTAGCAGGCCAATCTGGGTCACTTAAGGCTTGA, the PBM binding z-score was 0.526. Under CCTACTGGGCCATTCAGAGGTCATTGACCATATG stands 3.83; under CCTTACGGGTCACTGTCAGGTTATAGCATTTGGA, 3.87.

Take TCATATAGGTAATAGAGGTGAAAGTCGGCATCTA: the PBM binding z-score was determined as 2.08.

The sequence CCTCGGGGGACAGAAGGTCAGAGCTGTCCGCTTT yielded a PBM binding z-score of 2.3. Consider CTACCAAGGTGAACAAGGTCTTTGATTACTATTC, for which the PBM binding z-score stood at 3.6. Turning to ATTCCAAGGTGATCGTGAGGTCGTTGATACTAAC, the PBM binding z-score was found to be 3.31. Sequence CAGCCTAGGTCAGGGCCAATATAGGAGGAACGTT displayed a PBM binding z-score of 0.378. For TCTAGCAGGCCAGAGGGTCACTCACGAGGTACGG the value was 1.33; for ATATGTAGGTTAAGGCTCATTCAGGTTGGTTCGC, 0.395; for CCAGACAGGTGACAGGTAACTCAGTCTGGTACGC, -0.206. For TCTTGTAGATTAACAGGAGGTTAAGAAAGATCGA the value was 0.91; for ATCGAAAGGTGGAAGGTGAGTATACCCACCCGAA, 0.0525; for CCTACTGGGCCATAAGGTCATTGATATCAACGTT, 3.71. Take CCTACTGGGCCACGAAAGCTCATTGATTCAGTGA: the PBM binding z-score is -0.828. Under TCATATAGGTAAATGCTAAGTGAAAGTCCGATCT stands 0.987; under CTGAGTAGGTTATGGGGCATTCAGGCAACGGTGA, 0.0973; under ACTATTAGTTGAGACGAGGGCACCCGATAGGTTG, 0.529. Under ATCTCTAGTTAAAGATAGTTCAGTGAATGCAAAT stands 1.04; under AGAATGAGGTTACCAAAGATCAGAGAAACGCTTG, 1.36. Regarding TCAGACAGGTGAAGGTAACGCAGGTACGCAGTCG, the PBM binding z-score is 0.637. For TCTGCTAGGTCAACGAGGGTCAGCTAATCTGCTA the value was 5.1; for TCTTGGAGGACACGAAGGTCAGAGCTTTCCAGAG, 2.35. For ATATGTAGGTTACATCCGGGTCATTCGGGCTATG the value was 3.9; for TAGCCTAGGTCATGGGCCAGTATCCCACGCGAAC, 1.76; for CTACCAAGGTGAACAAGGGCGTTGATTACTATTC, 4.73. Under ATATGTAGGTTAAGGGTAATTCAGGTTGGTTCGC stands 1.61; under CGAACTAGGTCAAAGGTCAAAGTCGAGCCAACCA, 6.78. For the sequence ATCGAAAGATCGACGAGGTGAGTATACACCGTTT, the PBM binding z-score is 0.0445. For GCTAGTTGGTCAGTAAAAAGTCACACACCGGTCG the value was 0.0507; for GCTAGTTGGTGAGTAAAAGGTCACACACCGGTCG, 3.72. Under TAGCCTAGGTCATTGGGCCAGTATCGTACGCATC stands 2.37.

Values taken from the supplement of paper PMC6555819.
